Measured values: ChEMBL document CHEMBL4808148, “HDAC6 screening dataset using tau-based substrate in an enzymatic assay yields selective inhibitors and activators” (2021)
The campaign covered roughly 5,600 compounds. About 390 (7%) showed an effect of 50% or more. This excerpt belongs to a sample that is enriched for strong results.

Target: T1, Protein deacetylase HDAC6 (Homo sapiens) (UniProt Q9UBN7)
T1 sequence (whole entry): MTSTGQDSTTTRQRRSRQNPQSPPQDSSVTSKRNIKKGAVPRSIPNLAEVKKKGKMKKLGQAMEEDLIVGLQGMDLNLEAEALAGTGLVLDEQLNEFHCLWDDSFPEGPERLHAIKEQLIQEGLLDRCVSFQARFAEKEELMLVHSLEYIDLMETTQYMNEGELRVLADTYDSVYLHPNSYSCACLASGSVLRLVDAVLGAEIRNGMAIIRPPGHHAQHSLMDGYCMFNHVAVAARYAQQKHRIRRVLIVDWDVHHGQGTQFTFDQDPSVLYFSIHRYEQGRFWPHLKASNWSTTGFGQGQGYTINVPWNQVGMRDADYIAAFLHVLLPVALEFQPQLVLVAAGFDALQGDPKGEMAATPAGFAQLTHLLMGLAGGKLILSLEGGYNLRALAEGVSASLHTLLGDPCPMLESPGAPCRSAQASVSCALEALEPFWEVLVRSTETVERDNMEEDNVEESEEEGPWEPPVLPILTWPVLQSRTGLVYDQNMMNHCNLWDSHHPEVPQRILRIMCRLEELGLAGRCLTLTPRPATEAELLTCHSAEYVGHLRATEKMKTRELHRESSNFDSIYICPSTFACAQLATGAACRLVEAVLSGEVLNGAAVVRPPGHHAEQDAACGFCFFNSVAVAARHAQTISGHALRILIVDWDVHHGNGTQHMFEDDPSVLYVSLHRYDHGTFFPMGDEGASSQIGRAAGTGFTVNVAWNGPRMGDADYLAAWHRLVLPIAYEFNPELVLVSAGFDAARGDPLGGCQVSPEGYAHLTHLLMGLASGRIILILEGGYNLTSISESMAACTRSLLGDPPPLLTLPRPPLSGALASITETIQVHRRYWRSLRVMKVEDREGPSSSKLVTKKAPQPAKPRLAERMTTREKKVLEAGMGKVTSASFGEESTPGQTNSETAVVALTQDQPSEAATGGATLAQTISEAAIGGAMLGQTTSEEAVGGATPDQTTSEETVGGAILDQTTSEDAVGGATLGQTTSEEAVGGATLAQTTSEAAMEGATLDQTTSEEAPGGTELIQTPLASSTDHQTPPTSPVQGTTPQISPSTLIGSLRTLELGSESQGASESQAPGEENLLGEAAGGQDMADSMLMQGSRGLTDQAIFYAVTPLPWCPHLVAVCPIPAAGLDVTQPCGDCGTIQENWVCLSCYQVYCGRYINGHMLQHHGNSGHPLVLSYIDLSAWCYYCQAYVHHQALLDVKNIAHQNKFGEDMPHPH
Details: at 10 µM

SMILES	inhibition
O=C(CCCCCCC(=O)NO)NO	99.2%
O=c1[nH]c2ccccc2n1C1CCN(CCOc2ccccc2)CC1	20.9%
CC(=O)SCC(Cc1ccccc1)C(=O)NCC(=O)OCc1ccccc1 (centres undefined)	3.61%
OCCN1CCN(CCCN2c3ccccc3Sc3ccc(Cl)cc32)CC1	36.5%
O=C(Nc1ccc([N+](=O)[O-])cc1Cl)c1cc(Cl)ccc1O	93.1%
Cc1ccc(C(=O)Cn2c3c(sc2=N)CCCC3)cc1	102%
N=C1NC(=O)/C(=C/c2ccc(O)cc2)S1	28.8%
CCCOc1ccc2[nH]c(NC(=O)OC)nc2c1	31.6%
COc1cc2ncnc(Nc3cccc(Br)c3)c2cc1OC	16.9%
CC(=O)O[C@]1(C(C)=O)CC[C@H]2[C@@H]3CCC4=CC(=O)CCC4=C3[C@@H](c3ccc(N(C)C)cc3)C[C@@]21C	7.8%
CC(C)NCC(O)COc1ccc(CC(N)=O)cc1 (centres undefined)	4.66%
O=C(O)c1cc(O)c2c(c1)[C@@H]([C@H]1c3cc(C(=O)O)cc(O)c3C(=O)c3c(O[C@H]4O[C@H](CO)[C@@H](O)[C@H](O)[C@H]4O)cccc31)c1cccc(O[C@H]3O[C@H](CO)[C@@H](O)[C@H](O)[C@H]3O)c1C2=O	17.7%
FC(F)(F)c1cccc(-c2noc(-c3cc(-c4ccccc4)c(C(F)(F)F)s3)n2)c1	18.5%
CNC(=O)c1ccccc1Sc1ccc2c(/C=C/c3ccccn3)n[nH]c2c1	105%
O=C(O)c1cc([N+](=O)[O-])ccc1NCCCc1ccccc1	109%
O=C(Nc1cccc(Nc2ncc(Br)c(NCCc3cnc[nH]3)n2)c1)N1CCCC1	41.2%
Cc1cc(-c2nc3cc(F)ccc3s2)ccc1NC(=O)[C@@H](N)CCCCN	28.4%
Oc1cc(O)c2cc(O)c(-c3cc(O)c(O)c(O)c3)[o+]c2c1	38.4%
COc1cc(C(=O)NCC2(N(C)C)CCCC2)cc(OC)c1OCc1ccccc1	0.96%
Nc1nc(N)c2nc(-c3cccc(O)c3)cnc2n1	88.7%
O=C(O)C1CCCN(CCC=C(c2ccccc2)c2ccccc2)C1 (centres undefined)	18.1%
O=C(O)c1cc(-c2ccccc2)nc2ccccc12	16.3%
Cc1cnc(NC(=O)Nc2cc(Br)c(C)cc2OC[C@@H]2CNCCO2)cn1	-8.01%
COc1ccc2[nH]c([S@@+]([O-])Cc3ncc(C)c(OC)c3C)nc2c1	26.7%
C[C@@H]1C[C@H]2[C@@H]3CCC4=CC(=O)C=C[C@]4(C)[C@@]3(Cl)[C@@H](O)C[C@]2(C)[C@@]1(OC(=O)c1ccco1)C(=O)CCl	-2.71%

SMILES	inhibition
CN(C)c1ccc(/C=C2\C(=O)Nc3ccccc32)cc1	101%
COc1ccccc1Oc1c(NS(=O)(=O)c2ccc(C(C)(C)C)cc2)nc(-c2ncccn2)nc1OCCO	22.5%
Cc1cc(Cn2nnc3c(-c4ccco4)nc(N)nc32)ccc1N	-1.08%
NC(=O)C1=CN([C@@H]2O[C@H](COP(=O)(O)OP(=O)(O)OC[C@H]3O[C@@H](n4cnc5c(N)ncnc54)[C@H](O)[C@@H]3O)[C@@H](O)[C@H]2O)C=CC1	4.98%
C[n+]1cccc(C(=O)[O-])c1	7.12%
Nc1ncnc2c1ncn2[C@H]1CC[C@@H](CO)O1	46%
N#CC(Cc1ccc(O)cc1)c1ccc(O)cc1 (centres undefined)	21.2%
CN(C)CCn1cc(S(=O)(=O)c2cccc(F)c2)c2cccnc21	14.3%
Clc1cccc(Cl)c1CSc1nnc(-c2cnccn2)s1	65.2%
CCCC(=O)C1CCN(c2ncnc3c2CN(C(=O)c2ccc(-c4ccccc4)cc2)CC3)CC1	2.41%
COc1ccc2c(C)nc(Nc3nc(C)c(C)c(O)n3)nc2c1	20.5%
O=c1[nH]c(=O)n([C@H]2C[C@H](O)[C@@H](CO)O2)cc1F	12.7%
CN1CCN(c2ccc3nc(-c4c(N)c5c(F)cccc5[nH]c4=O)[nH]c3c2)CC1	86.8%
CN1C(=O)C(F)=C[C@]2(C)[C@H]3CC[C@]4(C)[C@@H](C(=O)NCc5nc6cccnc6[nH]5)CC[C@H]4[C@@H]3CC[C@@H]12	-0.34%
O=C(O)/C=C/c1ccc(-c2ccc(O)c(C34CC5CC(CC(C5)C3)C4)c2)cc1	30.5%
O=C(Nc1ccccc1)N1CCC(Cc2cnc3ccccc3c2)CC1	27.7%
CC(C(=O)O)c1ccc(C(=O)c2ccccc2)s1 (centres undefined)	41.6%
Cc1cc(=O)oc2c(C=O)c(O)ccc12	-7.63%
C1=Cc2cccc(OCC3CNCCO3)c2C1 (centres undefined)	18.4%
CO[C@@H]1COCC[C@@H]1N[C@@H]1CC[C@@](C(=O)N2CCc3ncc(C(F)(F)F)cc3C2)(C(C)C)C1	41.3%
NCCC(Oc1ccc(C(F)(F)F)cc1)c1ccccc1 (centres undefined)	1.38%
O=C(CCCCCCC(=O)Nc1cccnc1)NO	100%
Nc1n[nH]c2nc3ccccc3nc12	53.6%
O=S(=O)(Cc1ccccc1)Nc1ccc(-c2ccc3c(cnn3-c3ccc(F)cc3)c2)c(C(F)(F)F)c1	-8.14%
